KB-3-1 tox – KB-3-1 parental cell cytotoxicity | KB-3-1 viability, CellTiter-Glo ATP luminescence, 72 h | Potency, µM (top dose mostly 46.1 µM), actives largely listed as cytotoxic | 400,000 compounds, 1.4% hits; also: nearly all actives have a fitted effect of over 60% in size
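Viability of parental KB-3-1 cells, measured by CellTiter-Glo luminescence, followed a 72 h incubation at 37 °C with pinned compounds in phenol-red-free DMEM containing 10% FBS.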
MCF10A rereplic – DNA re-replication induction in MCF 10a cells. MCF 10A DNA re-replication, Hoechst nuclear intensity, 48 h. Potency, µM (top dose mostly 46.1 µM), hits mostly activators. 350,000 compounds, 2.9% hits. AID 624296; also: nearly all actives have a fitted effect of over 50% in size
D3 ag – D3 dopamine receptor (human) agonism | P35462 | D3R DiscoveRx beta-arrestin cells, luminescence, 90 min | max activation, % | 410,000 compounds, 0.58% hits | AID 652048; in the data active = max activation above about 30%
Target sequence (P35462 whole entry, looked up): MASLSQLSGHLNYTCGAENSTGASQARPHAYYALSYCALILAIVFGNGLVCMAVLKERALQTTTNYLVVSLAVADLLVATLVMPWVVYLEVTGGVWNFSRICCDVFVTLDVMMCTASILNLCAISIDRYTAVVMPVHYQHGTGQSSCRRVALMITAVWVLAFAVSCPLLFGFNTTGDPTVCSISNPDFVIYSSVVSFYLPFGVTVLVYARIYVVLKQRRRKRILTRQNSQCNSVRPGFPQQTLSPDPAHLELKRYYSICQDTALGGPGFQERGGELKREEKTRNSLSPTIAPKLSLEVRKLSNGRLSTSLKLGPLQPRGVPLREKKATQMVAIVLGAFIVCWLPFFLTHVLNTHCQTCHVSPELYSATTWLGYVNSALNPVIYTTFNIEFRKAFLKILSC
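Agonist-mode cell screen: cells plated at 1500/well and incubated overnight at 37 °C, then exposed to library compounds for 90 min at 37 °C. Detection reagent was added for 30–60 min at room temperature, and luminescence was read.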
KB-V1 cytotox – kills drug-selected multidrug resistant KB-V1 cells; KB-V1 MDR cells viability, CellTiter-Glo, 72 h; AID 1347076; 400,000 compounds, 3.4% hits; Potency, µM (top dose mostly 46.1 µM), hits mostly cytotoxic; also: nearly all actives have a fitted effect of over 60% in size
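Readout: CellTiter-Glo luminescence, 10 min after addition. Cells: KB-V1 MDR subline, 72 h at 37 degrees C with compound. Analysis: corrected, normalized data fitted to concentration-effect curves.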
SW480 rereplic – inducers of DNA re-replication in SW480 colon cancer cells; 340,000 compounds, 1.8% hits; AID 624297; Potency, µM (highest dose often 46.1 µM), usual class: activators; SW480 DNA re-replication, Hoechst DNA content imaging, 48 h; also: nearly all actives have a fitted effect of over 55% in size
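Per well, 250 cells were exposed to pinned compound for 48 hr. Nuclear DNA was visualised with Hoechst (40 min, 37 C) and total object intensity recorded by fluorescence scanning.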
D3 antag – blocks the human D3 dopamine receptor. D3R cells, DiscoveRx beta-arrestin luminescence, antagonist mode; hits give low values. max response, negative = inhibition, %. 360,000 compounds, 2.5% hits. AID 652054; in the data active = max response below about -50%; inconclusive = no clear call, values can overlap the other calls
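Cells plated overnight at 1500 cells/well, then exposed to library compounds with dopamine controls for 90 minutes at 37 degrees C. DiscoveRx reagent added for 30–60 minutes at room temperature; luminescence read, quantitative HTS format.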
Numbers stand for hits; i = inactive; ? = inconclusive; nt = not tested or not shown. A selection: hits, their analogues and other compounds. The true share with any hit is near 8.9%. Unless noted, calls follow the shape of the dose curve; as a rule, active = well fitted curve in the direction sought with a large enough effect; inconclusive = small, poorly fitted or top-dose-only effect, or another doubt; inactive = no such curve, though single readings can be large; an effect the other way counts as inactive or inconclusive.

SMILES	KB-3-1 tox	MCF10A rereplic	D3 ag	KB-V1 cytotox	SW480 rereplic	D3 antag
O=C(c1ccc(CS(=O)c2ccccc2Cl)o1)N1CCN(c2ccccn2)CC1 (centres undefined)	7.3µM	i	i	?	i	i
CC(C)OP(=O)(Nc1cccc2ccccc12)OC(C)C	i	i	i	i	i	i
CCCC(=O)NC(c1ccc(Cl)cc1)c1ccc2cccnc2c1O (centres undefined)	?	?	i	?	2.9µM	i
COc1ccc(C(=O)NCC(c2ccco2)N2CCc3ccccc32)cc1 (centres undefined)	5.8µM	5.8µM	i	7.31µM	?	i
CC(C)NS(=O)(=O)c1ccc(OCC(=O)Nc2ccc(F)cc2F)cc1	i	i	i	16µM	i	i
COCCNC(=O)C1(C)CCCN(CCOc2ccc(Cl)cc2)C1 (centres undefined)	i	nt	i	i	nt	-55
COc1ccccc1N(C)S(=O)(=O)c1ccc(Cl)c(C(=O)Nc2cccc(C)n2)c1	i	i	i	i	i	i
COc1ccc(Br)cc1CN(C)CC(=O)Nc1cc(Cl)ccc1Cl	i	?	i	7.3µM	i	i
COc1cc(C2NC(=O)C(C#N)=C(S)N2c2ccc(C)cc2)ccc1OC(C)C (centres undefined)	i	?	i	i	?	-68.2
Cc1ccc2nc(COc3ccccc3NC(=O)COc3ccccc3Cl)cc(=O)n2c1	i	nt	i	?	nt	nt
NC(=S)n1[nH]c(-c2ccc([N+](=O)[O-])cc2)c(N=Nc2ccc(Cl)cc2)c1=O	18µM	i	i	i	i	i
Cc1ccc(C(=O)Nc2ccccc2C(=O)NCc2ccco2)cc1	i	i	i	?	i	i
COc1cccc(C2c3c(oc4ccccc4c3=O)C(=O)N2Cc2ccco2)c1 (centres undefined)	i	i	i	i	i	i
COC(=O)c1ccccc1NC(=O)c1ccccc1N(C)S(C)(=O)=O	i	i	i	i	i	i
O=C1C=C(Nc2ccc(F)cc2)c2ccccc2C1=O	?	?	i	21µM	9.2µM	i
CC(C)N1CCc2c(sc(NC(=O)c3ccc(C(=O)c4ccccc4)cc3)c2C(N)=O)C1	i	16.4µM	i	i	?	i
COc1ccc(-c2cc(C(=O)Oc3ccc(C)cc3)c3ccccc3n2)cc1	i	nt	i	i	nt	nt
CS(=O)(=O)c1nc(-c2ccccc2)cc(-c2ccccc2)c1C#N	?	2.9µM	i	i	6.5µM	-66
O=C(Nc1c(C(=O)N2CCN(c3ccccc3F)CC2)oc2ccccc12)c1cccc(F)c1	i	nt	i	i	nt	nt
Cc1ccn(C(=O)c2cc3c(C)nn(-c4ccccc4)c3s2)n1	i	i	i	i	i	-52
Cc1cccc(OCCN2CCOCC2)c1C	i	i	54.2	i	i	i
Cn1cnc(S(=O)(=O)N2CCC(C(=O)NCc3ccccc3)CC2)c1	nt	nt	i	nt	nt	nt
Cc1cc(Oc2ccccc2)nc(SCC(N)=O)n1	i	i	i	i	i	-77.7
O=C(c1nnsc1S(=O)c1ccc(Cl)cc1)N1CCOCC1 (centres undefined)	?	i	i	13µM	i	-50.7
O=c1c2c3c(sc2n(Cc2cc(=O)n4ccccc4n2)c(=O)n1-c1ccc(Cl)cc1)CCC3	i	nt	i	i	nt	nt
Cc1ccc(NC(=O)C(=O)NCC(c2cccnc2)N2CCN(Cc3ccccc3)CC2)cc1C (centres undefined)	i	nt	i	i	nt	nt
O=C(Nc1cccc(Cl)c1)Nc1cc(S(=O)(=O)N2CCCCC2)ccc1Cl	?	6.51µM	i	?	?	i
Cc1ccc(C(=O)c2coc3c2C(=O)C(=O)c2ccccc2-3)cc1	i	i	i	?	i	i
CN(C)CCCN(C(=O)COc1ccccc1)c1nc2cc3c(cc2s1)OCCO3	i	i	i	i	i	i
Cc1ccc(NC(NC(=O)c2ccccc2[N+](=O)[O-])C(Cl)(Cl)Cl)cc1 (centres undefined)	i	i	i	20.6µM	i	i

Screening data from PubChem.
